# This is a sample that favours compounds with a hit; in the whole collection about 31% have one here.
# CYP2C9 inhib: inhibitors of human CYP2C9; inhibition, % at 5 µM; AID 777; 96,000 tested, 20% active; P11712; CYP2C9 Supersomes, luciferin-H conversion, luminescence;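 active means blocking of liver enzyme CYP2C9 beyond about 50% at 5 µM, limit read from the data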
# Target sequence (P11712 whole entry, looked up): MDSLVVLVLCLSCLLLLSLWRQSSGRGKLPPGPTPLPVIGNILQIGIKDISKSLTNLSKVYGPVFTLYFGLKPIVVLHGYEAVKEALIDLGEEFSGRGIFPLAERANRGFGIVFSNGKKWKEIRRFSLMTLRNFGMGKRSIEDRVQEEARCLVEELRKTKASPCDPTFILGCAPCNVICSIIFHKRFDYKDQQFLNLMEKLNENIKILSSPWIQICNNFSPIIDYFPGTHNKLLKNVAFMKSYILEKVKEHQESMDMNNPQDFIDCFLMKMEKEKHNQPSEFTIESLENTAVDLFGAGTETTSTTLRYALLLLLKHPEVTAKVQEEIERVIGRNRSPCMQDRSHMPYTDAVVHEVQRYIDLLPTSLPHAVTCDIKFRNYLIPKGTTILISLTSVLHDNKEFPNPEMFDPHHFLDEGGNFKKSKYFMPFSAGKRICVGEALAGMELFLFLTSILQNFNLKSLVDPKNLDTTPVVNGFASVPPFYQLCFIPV
# CYP2C19 activ: cytochrome P450 2C19 (human) activation | 96,000 tested, under 10 active | AID 1025 | activation factor at 5 µM | recombinant CYP2C19, luciferin-H EGE luminescence; active compounds read high; 0 = fully inhibited enzyme, 1 = untreated enzyme;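 active means activation factor of at least 2 at 5 µM in the primary screen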;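 further: 0 = wells with 2.5 mM tranylcypromine and 1 = vehicle-only wells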
# CYP2C9 activ: increases human cytochrome P450 2C9 activity; P11712; activation factor at 5 µM; recombinant CYP2C9, luciferin-H conversion, luminescence; active compounds read high; factor 1 = untreated enzyme, 0 = blocked; 96,000 tested, 1.4% active;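 active means activation factor of 2 or more for CYP2C9 at a 5 µM dose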;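 further: 0 = sulfaphenazole-blocked wells and 1 = vehicle-only wells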
# CYP2C19 inhib: blocks human cytochrome P450 2C19 | P33261 | CYP2C19 Supersomes, luciferin-H EGE luminescence, 30 min | inhibition, % at 5 µM | 96,000 tested, 21% active;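 active means CYP2C19 inhibition above a set limit at 5 µM in the primary screen, cut at about 50% in these data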;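 further: plate controls were negative control wells for no effect and 2.5 mM tranylcypromine positive control for full effect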
# * = called active by the depositor.
SMILES,CYP2C9 inhib,CYP2C19 activ,CYP2C9 activ,CYP2C19 inhib
Cc1cc(C)n(CC(O)Cn2c3ccc(Cl)cc3c3cc(Cl)ccc32)c(=O)n1 (stereo not given),95*,0.4,0.1,58*
CSc1nnc2n(Cc3ccccc3)c(=O)c3c4c(sc3n12)COC(C(C)C)C4 (stereo not given),15,1.1,0.8,-13
CC(C)Nc1nnc(SCC(=O)Nc2ccc(F)cc2)s1,70*,0.1,0.3,91*
Brc1ccccc1Cn1c(-c2cscn2)nc2ccccc21,15,0.4,0.8,56*
O=C(c1ccc2ccccc2c1)N1CCN(c2ccccc2)CC1,-9,0.4,1.1,62*
CCn1c(CCNC(=O)c2ccccc2Cl)n[nH]c1=S,8,1,0.9,2
C/C(=N\Nc1nc2c(s1)CCCC2)c1ccccc1,82*,0.3,0.2,72*
CCOc1ccccc1NC(=O)N1CCCC(c2nc3c(nnn3Cc3ccc(C)cc3)c(=O)[nH]2)C1 (stereo not given),6,0.9,0.9,14
CCOCCCNC(=O)C1CCN(c2cc(C)nc3c(-c4ccc(OC)c(OC)c4)c(C)nn23)CC1,46,1.1,0.5,-7
Cc1[nH]c2ccc(OC(=O)N3CCOCC3)cc2c1C(=O)OC(C)C,45,0.7,0.6,34
Cc1ccccc1-n1c(SC(C)C(=O)N2CCN(C)CC2)nc2ccccc2c1=O (stereo not given),-8,1.1,1.1,-13
O=C(NCc1ccccc1)c1cccc(COc2cccc(Cl)c2)c1,18,0.8,0.8,20
COc1ccc(NC(=O)c2cccnc2Cl)c(S(=O)(=O)N2CCOCC2)c1,9,1.4,0.9,-37
COC(=O)c1c(C(=O)OC)c(-c2cccc(C)c2)n2c1CS(=O)(=O)C2,3,1,1,1
O=S(=O)(c1ccc(Cl)cc1)N1CCC(O)(c2cccnc2)CC1,-77,0.4,1.8,57*
Cc1nc(-c2ccccc2)sc1C(N)=O,36,0.8,0.6,22
Cc1ccc[n+](C(C)C(=O)Nc2ccc(C)c([N+](=O)[O-])c2)c1 (stereo not given),-20,1.1,1.2,-15
Cc1nn(S(=O)(=O)N2CCCCC2)c(C)c1Br,-9,0.8,1.1,24
CCCn1nnc(NC(=O)c2ccc(Cl)cc2Cl)n1,-24,0.1,1.2,89*
CCOCCCNCC(=O)Nc1ccccc1N1CCOCC1,-22,1,1.2,0
Cc1ccc(CNC(=O)C2CC(c3cccc([N+](=O)[O-])c3)=NO2)cc1 (stereo not given),4,0.2,1,75*
O=C(CSc1nc(C2CC2)nc2ccccc12)N1c2ccccc2Sc2ccccc21,97*,0.6,0,44
Cn1nc(-c2ccc(Cl)cc2)c2cc(C(=O)N3CCN(c4ccccc4)CC3)sc21,84*,0.6,0.2,38
CCNC(=S)NNC(=O)c1cc(-c2cccc(C)c2)nc2ccccc12,52*,1,0.5,4
CC(=O)Nc1nonc1NC(=O)CSC1=NCCS1,5,0.9,1,11
SMILES,CYP2C9 inhib,CYP2C19 activ,CYP2C9 activ,CYP2C19 inhib
CCOc1ccc(S(=O)(=O)N(C)CCO)cc1-c1nc2c(C(C)(C)C)nn(C)c2c(=O)[nH]1,67*,0.4,0.3,64*
Cc1cc(C)c(C#N)c(SCCS(=O)(=O)c2ccc(C(C)(C)C)cc2)n1,89*,0.3,0.1,70*
CCOC(=O)C1=C(C)NC(=O)C(C(N)=O)C1c1ccccc1 (stereo not given),11,0.9,0.9,8
O=C(CN(Cc1ccccc1)C(=O)CCC(=O)Nc1ccccn1)NCc1ccco1,28,0.4,0.7,59*
Cc1ccccc1-n1nnnc1Sc1nnnn1-c1ccccc1,17,0.1,0.8,88*
CCNC(=S)NNC(=O)c1cc(-c2cccc(OCC)c2)nc2ccccc12,84*,0.6,0.2,38
CCn1c(=S)[nH]c2cc(S(=O)(=O)N3CCCCC3)ccc21,51*,0.6,0.5,45
COc1ccc(OC)c(C(c2nnnn2C2CCCC2)N2CCN(c3ccccc3F)CC2)c1 (stereo not given),94*,0.1,0.1,95*
c1ccc2cc(CN3CCOCC3)ccc2c1,-16,0.6,1.2,36
CC(C)OCCCNS(=O)(=O)c1ccc2c(c1)OCCO2,-124,0.2,2.2*,77*
Nc1nc(SCc2nc3scc(-c4cccs4)c3c(=O)[nH]2)n[nH]1,44,0.8,0.6,19
Cc1ccc(S(=O)(=O)[N-]c2nc3ccccc3nc2-n2cc[n+](CCC(C)C)c2)cc1,94*,0.4,0.1,56*
O=C(CSc1nnc(-c2ccncc2)o1)Oc1ccccc1,-5,1,1.1,-1
COc1ccc(C(=O)Nc2cccc(/C(C)=N/NC(=O)c3ccc([N+](=O)[O-])cc3)c2)cc1OC,9,0.9,0.9,6

# From PubChem
